In PubChem BioAssay:
Calls of active or inactive are those of the source. Unless noted, no rule for the calls is given here.

tested on: not listed separately; test: circadian clock period modulators, cell-based, LOPAC library, luminescence reporter (AID 2774); settings: circadian reporter cells, at 7 µM, actives lie on both sides;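 also: values are relative to mean of DMSO wells on each plate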

| Compound | period change |
| --- | --- |
| Oc1cc(O)cc(/C=C/c2ccc(O)c(O)c2)c1 | -0.07 h (inactive) |
| O=Nc1c(-c2c(O)[nH]c3ccccc23)[nH]c2ccccc12 | -0.845 h (active) |
| Cc1cccc(C#Cc2ccccc2)n1 | 0.065 h (inactive) |
| CC(C)N(CCC(=O)c1ccc2ccccc2c1)Cc1ccccc1 | 0 h (inactive) |
| COc1cc2c(cc1O)CC[C@@H]1[C@@H]2CC[C@]2(C)[C@@H](O)CC[C@@H]12 | -1.4 h (active) |
| N#C/C(=C\c1ccc(O)c(O)c1)C(=O)NCc1ccccc1 | 0.01 h (inactive) |
| O=c1cc(N2CCOCC2)oc2c(-c3ccccc3)cccc12 | 0.01 h (inactive) |
| O=S(=O)(NCCNC/C=C/c1ccc(Br)cc1)c1cccc2cnccc12 | -0.05 h (inactive) |
| Oc1ccc(-c2nc(-c3ccc(F)cc3)c(-c3ccncc3)[nH]2)cc1 | 1.07 h (active) |
| CC(C)(Sc1ccc(CCN(CCCCC2CCCCC2)C(=O)NC2CCCCC2)cc1)C(=O)O | -0.015 h (inactive) |
| O=C1c2ccccc2-c2n[nH]c3cccc1c23 | 1.23 h (active) |

tested on: not listed separately; test: hESC survival regulators, cell-based (AID 493140); settings: human embryonic stem cell survival screen; stronger effect = higher value;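 also: cells exposed to compounds for four days before counting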

| Compound | survival |
| --- | --- |
| Oc1cc(O)cc(/C=C/c2ccc(O)c(O)c2)c1 | 27.6 (inactive) |
| O=Nc1c(-c2c(O)[nH]c3ccccc23)[nH]c2ccccc12 | 71.6 (inactive) |
| N#CC(=C(/N)Sc1ccccc1N)/C(C#N)=C(\N)Sc1ccccc1N | 104 (inactive) |
| N#C/C(=C\c1ccc(O)c(O)c1)C(=O)NCc1ccccc1 | 133 (inactive) |
| O=c1cc(N2CCOCC2)oc2c(-c3ccccc3)cccc12 | 83.6 (inactive) |
| O=S(=O)(NCCNC/C=C/c1ccc(Br)cc1)c1cccc2cnccc12 | 202 (active) |
| Oc1ccc(-c2nc(-c3ccc(F)cc3)c(-c3ccncc3)[nH]2)cc1 | 94 (inactive) |
| Cc1ccc(S(=O)(=O)/C=C/C#N)cc1 | 9.17 (inactive) |
| Cc1ccc(NC(=O)c2cccc(N(C)C)c2)cc1NC(=O)c1ccc(O)cc1 | 103 (inactive) |
| O=C1c2ccccc2-c2n[nH]c3cccc1c23 | 97.1 (inactive) |

tested on: not listed separately; test: liver-stage malaria parasite growth inhibition, primary screen, cell-based, HepG2, luciferase luminescence, HepG2 viability (AID 624349; in the data active = parasite load remaining mostly below about 12%, no sharp cut-off; inactive = mostly above about 10%;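 also: 100% = mean of DMSO negative control wells on the same plate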); settings: P. berghei liver stage in HepG2, luciferase luminescence, concentration not given here; parasite load remaining: stronger effect = lower value; viability: measured here: HepG2 viability without parasites

| Compound | viability | parasite load remaining |
| --- | --- | --- |
| COc1cc(SC)ccc1C(=O)N1CCC(Cc2ccccc2)CC1 | 67% | 38.9% (inactive) |
| N#C/C(=C(/N)Sc1ccc(N)cc1)c1ccccc1C(F)(F)F | 76.3% | 62.2% (inactive) |
| O=Nc1c(-c2c(O)[nH]c3ccccc23)[nH]c2ccccc12 | 168% | 33.5% (inactive) |
| C[C@@H](N)C1CCC(C(=O)Nc2ccncc2)CC1 (stereo partly specified) | 142% | 75.2% (inactive) |
| Nc1nccc(-c2ccc3noc(-c4ccc(Cl)cc4)c3c2)n1 | 88.2% | 22.2% (inactive) |
| NC(=O)c1ccc(-c2nc(-c3ccc4c(c3)OCCO4)c(-c3ccccn3)[nH]2)cc1 | 94.8% | 23.5% (inactive) |
| CC(C)N(CCC(=O)c1ccc2ccccc2c1)Cc1ccccc1 | 88.8% | 28.5% (inactive) |
| Cc1ccccc1C(=O)c1ccc(Nc2ccc(Br)cc2N)cc1Cl | 76.7% | 40.9% (inactive) |
| N#C/C(=C\c1ccc(O)c(O)c1)C(=O)NCc1ccccc1 | 65.5% | 29.1% (inactive) |
| O=c1cc(N2CCOCC2)oc2c(-c3ccccc3)cccc12 | 79.9% | 36% (inactive) |
| O=S(=O)(NCCNC/C=C/c1ccc(Br)cc1)c1cccc2cnccc12 | 66.5% | 26.7% (inactive) |
| Oc1ccc(Nc2nc(-c3ccc(Cl)cc3)cs2)cc1 | 65.5% | 34.6% (inactive) |
| Oc1ccc(-c2nc(-c3ccc(F)cc3)c(-c3ccncc3)[nH]2)cc1 | 95.1% | 28.5% (inactive) |
| O=C(c1ccc(Nc2nccc(-c3cc4ccccc4s3)n2)cc1)N1CCC(N2CCCC2)CC1 | 86.2% | 27.7% (inactive) |
| Cc1ccc(S(=O)(=O)/C=C/C#N)cc1 | 155% | 28.8% (inactive) |
| O=C1c2ccccc2-c2n[nH]c3cccc1c23 | 81% | 34% (inactive) |

tested on: Hepatitis C virus NS3 helicase; test: HCV NS3 helicase inhibitors, primary screen, biochemical, fluorescence polarization, LOPAC1280 library (AID 687035; in the data active = inhibition above about 37%); settings: Purified HCV NS3 helicase, Cy5-dT15 ssDNA binding fluorescence polarization; stronger effect = higher value; concentration not given here

| Compound | inhibition |
| --- | --- |
| COc1cc(SC)ccc1C(=O)N1CCC(Cc2ccccc2)CC1 | 1% (inactive) |
| Oc1cc(O)cc(/C=C/c2ccc(O)c(O)c2)c1 | -6% (inactive) |
| O=Nc1c(-c2c(O)[nH]c3ccccc23)[nH]c2ccccc12 | 0% (inactive) |
| Cc1cccc(C#Cc2ccccc2)n1 | -1% (inactive) |
| CC(C)N(CCC(=O)c1ccc2ccccc2c1)Cc1ccccc1 | -3% (inactive) |
| COc1cc2c(cc1O)CC[C@@H]1[C@@H]2CC[C@]2(C)[C@@H](O)CC[C@@H]12 | -1% (inactive) |
| N#C/C(=C\c1ccc(O)c(O)c1)C(=O)NCc1ccccc1 | 0% (inactive) |
| CCOC(=O)C(C)Oc1cccc2c(=O)n(CC(=O)Nc3ccc4c(c3)OCCO4)ccc12 (stereo unspecified) | -3% (inactive) |
| O=c1cc(N2CCOCC2)oc2c(-c3ccccc3)cccc12 | -3% (inactive) |
| Oc1ccc(-c2nc(-c3ccc(F)cc3)c(-c3ccncc3)[nH]2)cc1 | -3% (inactive) |
| Cc1ccc(S(=O)(=O)/C=C/C#N)cc1 | 0% (inactive) |
| CC(C)(Sc1ccc(CCN(CCCCC2CCCCC2)C(=O)NC2CCCCC2)cc1)C(=O)O | 3% (inactive) |
| O=C1c2ccccc2-c2n[nH]c3cccc1c23 | 1% (inactive) |
